Measured values from PubChem BioAssay AID1347422 (Sanford-Burnham Center for Chemical Genomics, 2020).
Whole data set: some 1,000 compounds, median “thermal shift dTm” near 0.19, cut for the highest 2% near 1.7. Many of the other results were omitted from the sample, so the highest values are more common in it than they were. Active and inactive are the calls of the source.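 Rule for the calls: active = mean rise in melting temperature of at least 1 degC over same-plate control wells; inactive = below that, where a call was filed.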

Target: Sulfhydryl oxidase 1 (Homo sapiens) (UniProt O00391)
Test: ligand-induced melting shift of human QSOX1 – biophysical, protein thermal shift, single concentration, QSOX1 inhibitor project, confirmation (AID 1347422);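 note: dTm is compound Tm minus mean Tm of DMSO-only wells on that plate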
Conditions: recombinant hQSOX1 thermal shift, Sypro Orange, at 25 µM, stronger effect = higher value

Chain of Sulfhydryl oxidase 1 (Homo sapiens) (O00391 whole entry, looked up): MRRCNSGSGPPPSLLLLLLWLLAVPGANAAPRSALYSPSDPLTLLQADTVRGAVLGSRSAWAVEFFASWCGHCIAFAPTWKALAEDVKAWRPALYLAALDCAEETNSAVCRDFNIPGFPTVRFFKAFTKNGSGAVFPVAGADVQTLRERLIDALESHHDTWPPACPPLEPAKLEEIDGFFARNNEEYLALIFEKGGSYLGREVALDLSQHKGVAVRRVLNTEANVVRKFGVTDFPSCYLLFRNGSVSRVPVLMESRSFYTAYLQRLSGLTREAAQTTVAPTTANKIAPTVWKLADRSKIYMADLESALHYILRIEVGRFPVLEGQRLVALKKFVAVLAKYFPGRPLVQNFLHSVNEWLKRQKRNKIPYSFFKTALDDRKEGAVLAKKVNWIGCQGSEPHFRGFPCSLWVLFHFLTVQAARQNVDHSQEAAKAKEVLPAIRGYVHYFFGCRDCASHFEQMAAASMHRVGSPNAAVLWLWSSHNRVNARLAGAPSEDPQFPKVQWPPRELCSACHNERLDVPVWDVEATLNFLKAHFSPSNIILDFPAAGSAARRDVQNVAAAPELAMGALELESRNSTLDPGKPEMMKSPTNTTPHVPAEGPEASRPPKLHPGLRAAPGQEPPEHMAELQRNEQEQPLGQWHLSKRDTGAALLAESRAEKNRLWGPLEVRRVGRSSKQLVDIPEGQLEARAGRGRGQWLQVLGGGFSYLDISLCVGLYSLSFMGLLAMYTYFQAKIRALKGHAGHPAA

| Compound | thermal shift dTm |
| --- | --- |
| O=C(Nc1cccc(OCC2CCCO2)c1)c1cccs1 (stereo unspecified) | 0.09 °C |
| O=C(C#Cc1ccccc1)Nc1ccc2c(c1)OCCO2 | 0.24 °C |
| O=C(Nc1n[nH]c(-c2ccccc2)n1)N1CCC2(C=Cc3ccccc32)CC1 | 0.09 °C |
| Cc1ccccc1NC(=S)NCCC(c1ccccc1)c1ccccc1 | 0.02 °C |
| CCc1ccc(NC(=O)Nc2ccc(Br)cn2)cc1 | 0.09 °C |
| O=C(Nc1cccc(-c2nc3ccccc3[nH]2)c1)C1CCCO1 (stereo unspecified) | 0.02 °C |
| CC(=O)Nc1ccc(NC(=O)c2nnn(-c3cccc(Cl)c3)c2N)cc1 | 0.55 °C |
| O=c1nc2n(c3cc(Cl)ccc13)CC(O)=C2c1ccccc1 | 1.08 °C (active) |
| Nc1cccc(/C=C/C(=O)c2ccccc2)c1 | 0.57 °C |
| CCOc1ccc(Nc2nnc(C)s2)cc1 | 0.28 °C |
| C/C=C/c1c(F)c(F)c(Oc2cccc(NC(C)=O)c2)c(F)c1F | 0.63 °C |
| COc1ccc(NC(=O)c2ccoc2)cc1Cl | 0.23 °C |
| COc1ccc(-c2csc(NC(=O)c3ccc(Cl)s3)n2)cc1 | 0.05 °C |
| O=C(COc1ccc(Cl)cc1)NCCSCc1ccc(Cl)c(Cl)c1 | 0.11 °C |
| Clc1cccc(-c2cn3ccccc3n2)c1 | 0.71 °C |
| Cc1cc(C)nc(NS(=O)(=O)c2ccc(NC(=O)c3cccs3)cc2)n1 | 2.92 °C (active) |
| CCCN(CC1CC1)C(=O)c1cc(COc2ccc(OC)cc2Cl)on1 | 0.09 °C |
| O/N=C/c1cc(Cl)ccc1OCc1ccc(F)cc1 | 0.34 °C |
| Cc1ncc(CNc2ccc(-c3nc4ccccc4[nH]3)cc2)cn1 | 0.14 °C |

| Compound | thermal shift dTm |
| --- | --- |
| CCCCC1=NN2C(=N)/C(=C/c3ccc(Cl)cc3Cl)C(=O)N=C2S1 | 0.11 °C |
| O=C(NCCC1=CCCCC1)Nc1cccc(F)c1 | 0.19 °C |
| COC(=O)c1cccc(NC(=O)c2ccc(Cl)s2)c1 | 0.04 °C |
| NC(=O)c1cn(-c2ccccc2)nc1-c1ccc(-c2ccccc2)cc1 | 0.07 °C |
| CCC(=O)c1ccc(OCC(=O)Nc2ccc(NC(C)=O)cc2)cc1 | -0.03 °C (inactive) |
| O=C(NC1CC(=O)N(Cc2cccc3ccccc23)C1)C(=O)c1ccccc1 (stereo unspecified) | 0.23 °C |
| CCN(C(=O)Nc1ccc(Cl)cc1)c1nnc(-c2ccccc2)s1 | 0.16 °C |
| O=C(NCCO)Nc1ccc(Cl)c(Cl)c1 | 0 °C (inactive) |
| COc1ccc2[nH]cc(CCNC(=O)c3ccc(OC(C)=O)cc3)c2c1 | 0.81 °C |
| COc1ccc(NC(=O)Nc2cccnc2)cc1 | 0.28 °C |
| FC(F)(F)c1ccccc1NC(=S)Nc1ccc(OCc2ccccc2)cc1 | 0.68 °C |
| COc1ccc(Cl)cc1Nc1nc(-c2ccccn2)cs1 | 0.1 °C |
| O=C(Nc1cccc(Cl)c1)N1CCC(C(O)(c2ccccc2)c2ccccc2)CC1 | 0.21 °C |
| O=C(Nc1ccccc1C(=O)O)c1cccc(S(=O)(=O)Nc2ccccc2)c1 | 1.23 °C (active) |
| CCc1ccc(NC(=O)COc2ccccc2F)cc1 | 0.24 °C |
| Cc1cnc(CNCc2ccccc2OCC(O)CN(C)C2CCCCC2)cn1 (stereo unspecified) | 0.14 °C |
| O=C1OC(c2ccccc2)OC(=O)C1=Cc1ccc(-c2cccc(C(F)(F)F)c2)o1 (stereo unspecified) | 1.07 °C (active) |
| COc1ccc2nc(NC(=O)c3ccc(C)o3)sc2c1 | 0.04 °C |
| Cc1ccc(NC(=O)N2CCC(Cc3ccccc3)CC2)cc1 | 0.07 °C |

| Compound | thermal shift dTm |
| --- | --- |
| Cc1ccc(C(=O)Nc2nc(-c3ccccc3)c(C)s2)s1 | 0.01 °C |
| COc1cc(/C=N/O)cc(Br)c1OCc1ccccc1F | 0.16 °C |
| COc1ccc(/C=C/C(=O)Nc2cccc(C(C)=O)c2)cc1 | 1.18 °C (active) |
| Cc1ccc(NC(=O)Nc2ccc(S(=O)(=O)Nc3ccccn3)cc2)cc1 | 2.37 °C (active) |
| Cc1[nH]nc(-c2ccc(O)c(O)c2O)c1Oc1ccc(F)cc1 | -5.32 °C (inactive) |
| COc1ccc(-c2nnc(Nc3ccc(O)cc3)c3ccccc23)cc1 | 0.15 °C |
| Cc1nc(N)sc1-c1nnc(Nc2ccccc2)s1 | 2.14 °C (active) |
| Cc1ccc(NC(=O)Nc2ccc(C)c(F)c2)c(C)c1 | 0.56 °C |
| O=S(=O)(c1cccs1)N1CCC(CO)(Cc2ccc(Cl)cc2)CC1 | 0.18 °C |
| O=C(Nc1nc(-c2ccccc2)ns1)N1CCOc2ccc(Cl)cc2C1 | 0.23 °C |
| CCOc1ccc(C(=O)Nc2cccc(-c3csc(C)n3)c2)cc1 | -0.65 °C (inactive) |
| O=C(Nc1ccc(Cl)cc1)Nc1cccc(C(=O)NCc2ccco2)c1 | 3.11 °C (active) |
| CCOc1ccc(NC(=O)Nc2cc(F)ccc2C)cc1 | 2.14 °C (active) |
| CC(NC(=O)c1ccc(-c2cc(Cl)ccc2Cl)o1)c1ccccc1 (stereo unspecified) | 0.07 °C |
| CCCc1cc(=O)[nH]c(N2CCN(Cc3ccc4c(c3)OCO4)CC2)n1 | 0.02 °C |
| COc1ccc(NC(=O)Nc2ccc(C)cc2C)cc1 | 0.05 °C |
| Cc1ccc(NC(=O)NCc2nc(-c3ccccc3Cl)no2)cc1 | 0.2 °C |
| CCc1ccc2c(c1)C(OC(C)=O)C(C)(C)C(c1cccc(Br)c1)N2 (stereo unspecified) | 0.44 °C |
